Sa growth 42C = blocks Staphylococcus aureus growth | S. aureus RN4220 growth, OD600, 20 h, 42 °C; active compounds read low | relative growth, % (concentration not given with the values) | AID 720641 | 0.53% of 170,000 active;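 active = relative growth at most 50% at the other temperature and 20+ points below 30 °C, or under 10% at both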
S aureus helic = S. aureus DNA helicase inhibition; purified S. aureus helicase, fluorescence unwinding assay; inhibition, % (no concentration beside the values); 0.05% of 120,000 active; AID 485395; in the data active = inhibition above about 25%, passing the limit was not always enough
Each line names hits and unclear results; the compound was inactive in the other large screens. This is a sample that favours compounds with a hit; in the whole collection about 0.52% have one here.

CCc1nnc(NC(=O)c2ccc(S(=O)(=O)N3CCCC3)cc2)o1	none
Cc1cc(C(=O)CN2C(=O)C3CC=CCC3C2=O)c(C)n1CC1CCCO1 (centres undefined)	none
Cc1ccc(NC(=O)c2sc(=S)n3c2[nH]c(=O)c2ccccc23)c(C)c1	Sa growth 42C 4.6 (no result: S aureus helic)
Nc1nc(SC#CC(F)(F)F)ns1	Sa growth 42C -0.6
CCCCCNC(=O)CCCCCn1c(=O)[nH]c2ccsc2c1=O	none (no result: S aureus helic)
CC1CC(=O)N(CC(N)=O)c2ccccc2S1(=O)=O (centres undefined)	none
CCOc1ccc(OCCCCn2ccnc2)cc1	none
COc1ccccc1C(CC(=O)N1CCCC1)c1ccc2c(c1)OCO2 (centres undefined)	none
COc1cc2cc3c4c(cc(OC)c(OC)c4c2cc1OC)CCN3C	Sa growth 42C 6.6
CC1(C)S[C@@H]2[C@H](NC(=O)[C@@H](N)c3ccc(O)cc3)C(=O)N2[C@H]1C(=O)O	Sa growth 42C -0.4 (no result: S aureus helic)
Cc1ccc(-c2nc(C(=O)NCCN3CCc4ccccc4C3)c3n2CCCCC3)cc1	none
COc1ccc(/C=N/n2ncc3ccccc32)cc1	Sa growth 42C 27
COc1ccc(/C=N/N2CCN(C)CC2)cc1	none
S=C(NCCSc1ccc(Cl)cc1)Nc1cccc(Cl)c1	none
CCOC(=O)c1c(C)c(-c2ccccc2)n(CC(=O)Nc2cccc(F)c2)c1C	none (no result: S aureus helic)
COc1cccc(C(c2cc3c(cc2O)OCO3)N2CCCC2)c1O (centres undefined)	Sa growth 42C 1.2
CC(C)(C)c1csc(-c2ccc(O)cc2)n1	none
CC(N)c1ccc(-c2ccccc2)cc1 (centres undefined)	none
O=C(Nc1ccccc1)Nc1nnc(C(F)(F)F)s1	Sa growth 42C 1.1 (no result: S aureus helic)
CCCN(CCC)C(=O)Cn1c(SCc2cccc(C)c2)nc2ccncc21	none
O=C(O)CCC(=O)Nc1ccc(Oc2ccccc2)cc1	none (no result: S aureus helic)
CN1c2ccccc2N(C)C1c1ccc(O)cc1	Sa growth 42C -1.2
S=C(S)N1CCCC1	Sa growth 42C 1.7
CC(C)(CO)NS(=O)(=O)c1csc(C(=O)Nc2ccccc2)c1	none
CCS(=O)(=O)C1=NN2C(=N)/C(=C\c3ccc(-c4ccccc4)o3)C(=O)N=C2S1	Sa growth 42C 44
CCN(CC)C(=S)SCc1cccs1	none
COc1ccc(NC(=O)Cn2c(SCc3ccc(F)cc3)nc3cccnc32)cc1OC	none (no result: S aureus helic)
O=C(CSc1ccccc1)NCc1ccc2c(c1)OCO2	none (no result: S aureus helic)
CC(=O)N1CCN(C(=O)Nc2c[nH]c3ccccc23)CC1	Sa growth 42C 6.1
CS(=O)(=O)c1ncc(Cl)c(C(=O)NCc2ccccc2)n1	none
C[n+]1ccc(/C=C/c2ccccc2F)c2ccccc21	none
O=C(Nc1ccc(Cl)cc1)OCc1noc(-c2cccs2)n1	none (no result: S aureus helic)
C=CCN(C(=O)CSc1nc2ccccc2o1)c1nc2c(s1)CCCC2	none
CCN(CC)C(=O)C1=C(C)N=C2SC(C#N)=C(N)N2C1c1cc(OC)ccc1OC (centres undefined)	none
CCOC(=O)c1c(C#N)c(C)n(-c2ccccc2)c1C	none
Cc1cc(N2CCCCC2)nc(N2CCOCC2)n1	none
COc1ccc(Cl)cc1NC(=O)c1nnn(CC(=O)Nc2c(C)cccc2C)c1N	none
CO[C@H]1/C=C/O[C@@]2(C)Oc3c(C)c(O)c4c(O)c(c(/C=N/N5CCN(C)CC5)c(O)c4c3C2=O)NC(=O)/C(C)=C\C=C\[C@H](C)[C@H](O)[C@@H](C)[C@@H](O)[C@@H](C)[C@H](OC(C)=O)[C@@H]1C	Sa growth 42C 1.6 (no result: S aureus helic)
Cc1nn(CCCC(=O)NC2CCCc3ccccc32)c(=O)c2nccn12 (centres undefined)	none
c1ccc(-c2ccc3c(c2)c2c4n3CCNC4CCC2)cc1 (centres undefined)	Sa growth 42C 0.3
O=C1C(=Cc2ccc(F)cc2)C(=O)c2ccccc21	none (no result: S aureus helic)
CC1(C)SC(CNC(=O)Cc2ccccc2)NC1C(=O)O (centres undefined)	none (no result: S aureus helic)
CN1C(=O)CC(=O)N(C)c2cc(S(=O)(=O)N(C)Cc3ccccc3)ccc21	Sa growth 42C -1.7 (no result: S aureus helic)
Cc1nn(-c2nc3ccccc3[nH]2)c(N)c1-c1ccccc1	none
C=C1N(C)c2ccc(NC(=O)c3ccccc3)cc2C1(C)C	Sa growth 42C 8.3
CC1(C)CN(C(=S)Nc2cccc(Cl)c2)C1=O	none (no result: S aureus helic)
CSCc1nnc(NC(=O)c2ccc(S(=O)(=O)N(C)Cc3ccccc3)cc2)o1	Sa growth 42C 2.4
OC(c1ccccc1)c1ccc2c(c1)c1c3n2CCNC3CCC1 (centres undefined)	none
CCc1ccc(C(=O)Nc2ccc(S(N)(=O)=O)cc2)cc1	none (no result: S aureus helic)
Cc1cc(C)cc(NC(=O)CCn2cnc3ccccc3c2=O)c1	none (no result: S aureus helic)
O=C1NC(=O)/C(=C\C=C\c2ccccc2)S1	none (no result: Sa growth 42C)
O[N+]1=CC=CCC1=S.On1ccccc1=S.[Zn]	Sa growth 42C -0.3 (no result: S aureus helic)
CC(=O)N(Cc1ccccc1)Cc1cn(-c2ccccc2)nc1-c1cc2ccccc2o1	none
COc1ccc(C=Nc2ccc(C34CC5CC(CC(C5)C3)C4)cc2)c(OC)c1OC	none
COC(=O)C1(C(F)(F)F)N=C(N2CCCCC2)OC(N2CCCCC2)=N1	none
